Reference: PubChem BioAssay
Where “and” joins values, the source holds several entries; their conditions need not be identical. Equal values may be shown once. Calls of active or inactive are those of the source.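 Rule for the calls, unless noted: active = thallium flux through the channel raised or lowered by more than 3 SD from vehicle-only wells, actives on both sides; inactive = the rest.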

Experiments:
[1] = Wnt pathway potentiators raising nuclear beta-catenin – imaging, WNT3A-conditioned medium, mouse C2C12, NPC library, primary screen (AID 1117326; in the data active = nuclear beta-catenin stimulation mostly above about 4.2%, no sharp cut-off; inactive = mostly below about 10%); conditions: stronger effect = higher value
[2] = stimulators of insulin release from INS-1E, primary screen, cell-based, 5 mM glucose, NPC library (AID 1117329;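 active = compound raises insulin release from rat beta cells at 5 mM glucose, no numeric limit stated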); conditions: rat INS-1E insulin secretion, at 10 µM, stronger effect = higher value
[3] = growth inhibition of GSK3B-pretreated HCT116 cells – cell-based, CellTiter-Glo, 0.2 to 20 µM (AID 1117336;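 active = compounds lowering colon cancer cell viability after pretreatment blocking the GSK3B kinase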); conditions: HCT116 viability after GSK3B inhibitor, at 20 µM, stronger effect = higher value
[4] = inhibition of endothelial tube formation, primary screen, imaging, VEGF stimulated, CD31 staining, tube area, NPC library (AID 1117340;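 active = compound that reduces growth-factor-driven endothelial tube area in a mixed cell culture, no cutoff stated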); conditions: VEGF-stimulated ADSC/ECFC co-culture, at 10 µM, stronger effect = higher value
[5] = GLP1 release stimulators, primary, NCI-H716, NPC library (AID 1117341;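 active = compound raises GLP1 secretion from the human gut endocrine cells, with no numeric limit stated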); conditions: NCI-H716 cells, at 10 µM, stronger effect = higher value
[6] = HCT116 colon cancer cell growth inhibition, primary screen, CellTiter-Glo luminescence, NPC library (AID 1117342;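 active = compounds that lower survival of HCT116 colon cancer cells in the luminescence readout, no numeric limit stated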); conditions: at 20 µM (top of the series)
[7] = reduced SW480 viability measured with CellTiter-Glo, NPC library, primary (AID 1117343;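 active = compounds that lower viability of the colon cancer cells in the luminescence readout, with no numeric limit stated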); conditions: CellTiter-Glo luminescence; at 20 µM (top of the series)
[8] = NPC library primary testing for decreased DLD-1 cell viability via CellTiter-Glo (AID 1117346;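 active = compounds that lower survival of DLD-1 colon cancer cells in the luminescence readout, no cutoff given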); conditions: DLD-1 viability, CellTiter-Glo luminescence; at 20 µM (top of the series)
[9] = molecular target: 6-phosphogluconate dehydrogenase, decarboxylating (Homo sapiens) (UniProt P52209); experiment: inhibition of human phosphogluconate dehydrogenase – biochemical, recombinant enzyme, NADPH absorbance, primary screen (AID 1159550;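 active = at least 20% inhibition of 6-phosphogluconate dehydrogenase activity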); conditions: recombinant 6PGD, NADPH absorbance 341 nm; at 10 µM; stronger effect = higher value
6-phosphogluconate dehydrogenase, decarboxylating (Homo sapiens), sequence (P52209 whole entry, looked up): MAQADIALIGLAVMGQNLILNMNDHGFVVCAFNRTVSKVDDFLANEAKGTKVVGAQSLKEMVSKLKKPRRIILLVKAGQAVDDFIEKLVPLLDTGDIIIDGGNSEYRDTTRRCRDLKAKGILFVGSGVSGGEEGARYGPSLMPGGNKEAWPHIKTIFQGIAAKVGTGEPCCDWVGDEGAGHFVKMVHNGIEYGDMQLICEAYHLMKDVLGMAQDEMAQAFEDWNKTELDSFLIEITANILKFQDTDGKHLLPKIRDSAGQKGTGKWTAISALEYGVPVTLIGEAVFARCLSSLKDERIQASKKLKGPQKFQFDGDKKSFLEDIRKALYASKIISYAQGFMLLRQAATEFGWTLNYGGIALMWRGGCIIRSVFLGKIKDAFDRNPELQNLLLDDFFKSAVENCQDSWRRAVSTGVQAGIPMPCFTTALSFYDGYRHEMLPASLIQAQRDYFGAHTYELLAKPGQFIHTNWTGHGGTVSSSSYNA

[10] = modulation of C. elegans fzo-1 (AID 1259413; call rule not given here;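 note: fzo-1 mutant C. elegans worms in liquid wells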); conditions: C. elegans fzo-1 modulator screen, mean read-out; stronger effect = higher value
[11] = EMT-state selective cytotoxicity in co-culture – imaging, PC-3E GFP, TEM4-18 mCherry, primary screen (AID 1345086;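 active = compounds killing one labelled cell type while sparing the other, by normalised counts and ratio limits, not self-fluorescent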;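 for all read-outs here: cells exposed to compound for 72 h before imaging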;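 for red/green cell ratio (normalised): normalised mesenchymal count divided by normalised epithelial count so high means epithelial killing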); conditions: PC-3E GFP / TEM4-18 mCherry co-culture, imaging cell counts, at 1 µM; for red/green cell ratio (normalised): actives lie on both sides, counts scaled to control wells, 1 = unselective
[12] = MELAS cybrid and Rieske KO viability enhancers – cell-based, MELAS cybrids, Rieske KO mouse fibroblasts, CellTiter-Glo, primary screen (AID 1508586;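 active = mean z-score across replicates of 1.96 or higher in either the MELAS or the Rieske mutant cell line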;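 note: z relative to plate mean and SD of compound and empty wells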); conditions: low glucose
[13] = molecular target: NAD(+) hydrolase SARM1 (Homo sapiens) (UniProt Q6SZW1); experiment: blocking NAD cleavage by SARM1 SAM-TIR – cell lysate, NAD-Glo luminescence (AID 1508614;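 active = compound whose remaining NAD level is above about 45 nM, limit read from the data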;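 note: higher remaining NAD means stronger inhibition of SARM1 NADase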); conditions: SAM-TIR HEK293T lysate NADase, at 1 µM, stronger effect = higher value
NAD(+) hydrolase SARM1 (Homo sapiens), sequence (Q6SZW1 whole entry, looked up, the tested form may be a part): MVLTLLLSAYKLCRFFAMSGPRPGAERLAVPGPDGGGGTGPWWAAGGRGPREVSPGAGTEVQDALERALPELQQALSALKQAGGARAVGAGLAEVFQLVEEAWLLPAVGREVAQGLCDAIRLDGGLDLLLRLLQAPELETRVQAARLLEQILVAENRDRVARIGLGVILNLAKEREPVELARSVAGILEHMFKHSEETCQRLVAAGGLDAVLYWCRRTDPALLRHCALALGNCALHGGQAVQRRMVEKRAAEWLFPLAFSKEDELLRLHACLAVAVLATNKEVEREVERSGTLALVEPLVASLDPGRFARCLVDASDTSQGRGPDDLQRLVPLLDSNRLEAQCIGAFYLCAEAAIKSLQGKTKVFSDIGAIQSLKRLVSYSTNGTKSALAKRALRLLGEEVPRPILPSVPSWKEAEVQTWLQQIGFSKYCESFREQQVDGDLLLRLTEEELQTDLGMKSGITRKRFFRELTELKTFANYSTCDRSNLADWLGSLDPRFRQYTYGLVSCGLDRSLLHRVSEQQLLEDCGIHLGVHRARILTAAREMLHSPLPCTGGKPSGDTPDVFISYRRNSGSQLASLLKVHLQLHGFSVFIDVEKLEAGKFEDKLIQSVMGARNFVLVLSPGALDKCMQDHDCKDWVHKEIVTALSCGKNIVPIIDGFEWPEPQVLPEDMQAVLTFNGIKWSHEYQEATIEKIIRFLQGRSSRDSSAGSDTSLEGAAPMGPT

[14] = molecular target: Mitogen-activated protein kinase 7 (Homo sapiens) (UniProt Q13164); experiment: Gal4-ERK5 driven luciferase induction – cell-based, HTS, primary screen (AID 1508626;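 active = luciferase signal above three times the same-plate solvent-only control wells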;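 note: luciferase driven by Gal4-ERK5 fusion binding five Gal4 sites before minimal TATA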); conditions: HeLa Gal4-ERK5 transactivation, 18 h, at 5 µM, stronger effect = higher value
Mitogen-activated protein kinase 7 (Homo sapiens), sequence (Q13164 whole entry, looked up, the tested form may be a part): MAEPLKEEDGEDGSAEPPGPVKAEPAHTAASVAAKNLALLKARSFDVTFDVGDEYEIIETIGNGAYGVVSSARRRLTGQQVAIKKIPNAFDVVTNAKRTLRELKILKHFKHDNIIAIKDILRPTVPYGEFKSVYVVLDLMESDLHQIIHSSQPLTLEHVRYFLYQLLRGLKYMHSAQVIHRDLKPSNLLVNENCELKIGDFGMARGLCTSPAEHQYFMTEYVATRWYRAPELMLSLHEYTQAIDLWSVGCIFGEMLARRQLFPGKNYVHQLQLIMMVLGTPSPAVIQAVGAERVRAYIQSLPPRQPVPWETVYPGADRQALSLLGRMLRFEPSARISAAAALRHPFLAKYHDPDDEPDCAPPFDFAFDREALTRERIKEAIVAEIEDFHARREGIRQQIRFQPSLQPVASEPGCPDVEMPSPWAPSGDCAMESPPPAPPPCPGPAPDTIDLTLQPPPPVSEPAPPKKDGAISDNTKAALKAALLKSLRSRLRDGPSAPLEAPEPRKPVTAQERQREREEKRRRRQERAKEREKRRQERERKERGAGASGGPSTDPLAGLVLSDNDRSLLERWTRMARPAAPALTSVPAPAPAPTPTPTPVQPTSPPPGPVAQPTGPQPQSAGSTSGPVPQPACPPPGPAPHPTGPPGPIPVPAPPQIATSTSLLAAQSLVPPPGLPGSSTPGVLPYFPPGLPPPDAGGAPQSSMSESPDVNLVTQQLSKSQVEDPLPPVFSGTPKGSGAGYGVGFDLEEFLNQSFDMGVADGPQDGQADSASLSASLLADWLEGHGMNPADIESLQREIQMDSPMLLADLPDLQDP

F380Y = experiment: BK channel mutant inhibitors and activators – cell-based, U2OS BacMam, thallium flux, beta subunits, selectivity assay, profiling panel (AID 1259406); conditions: U2OS BacMam BK variants, at 30 µM;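 note: initial slope of Thallos dye fluorescence rise after thallium is added; log ratio against the mean of 0.3% DMSO vehicle wells on the same plate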
F380Y/beta1 = experiment: as above; conditions: U2OS BacMam BK variants, at 30 µM
F380Y/beta2Delta = experiment: as above; conditions: U2OS BacMam BK variants, at 30 µM
[15] = viability loss with induced miR-34 in A549 – imaging, A549 dox-inducible miR-34, nuclei and caspase counts, primary screen (AID 1347080;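 active = compounds whose cell count with miR-34 switched on is under 0.7 times the count with it off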); conditions: A549 miR-34 inducible, Hoechst nuclei count, 48 h
[16] = growth inhibition, single agents and combos, ICB984, cell-based, cisplatin or BGB combos, synergistic combos for chromothripsis tumors (AID 1671451; call rule not given here;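 note: cells exposed for 96 hours before readout; 0% = vehicle DMSO and 100% = killing by high DMSO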); conditions: ICB984 medulloblastoma cells, drug combinations, stronger effect = higher value
[17] = measured here: epithelial PC-3E GFP cell survival
[18] = measured here: mesenchymal TEM4-18 mCherry cell survival
[19] = MELAS cybrid survival, CellTiter-Glo 48 h, stronger effect = higher value
[20] = Rieske KO mouse fibroblast survival, CellTiter-Glo 72 h

COc1ccccc1OCCNCC(O)COc1cccc2[nH]c3ccccc3c12 (stereo not drawn)
1.02 and 1.07: normalised cell number [11, 17]
1.13 and 1: normalised cell number [11, 18]
active: tube area decrease [4] 60.9% | inhibition of viability [6] 83.7% | viability decrease (inhibition) [7] 112% | viability decrease (inhibition) [8] 90.5% | log fold change Tl+ flux (F380Y/beta1) 0.26 | log fold change Tl+ flux (F380Y/beta2Delta) -0.29
2%: nuclear beta-catenin stimulation ([1]; stimulation, at 2 µM)
-0.463 and 1.15 and -0.0666: z-score [12, 20]
inactive: nuclear beta-catenin stimulation ([1]; at 10 µM) 10.7% | insulin secretion stimulation [2] 1.9% | viability decrease [3] 7.2% | GLP1 secretion stimulation [5] 11.2% | inhibition [9] 6.21% | mean signal [10] 201 | red/green cell ratio (normalised) [11] 1.11 and 0.93 | z-score [12, 19] -0.281 and 0.201 and -0.32 | remaining NAD [13] 14 nM and 10 nM | luciferase signal [14] 340 AU | log fold change Tl+ flux (F380Y) -0.0291

NNCCc1ccccc1
0.91: normalised cell number [11, 18]
inactive: nuclear beta-catenin stimulation ([1]; at 10 µM) 1.9% | insulin secretion stimulation [2] -0.6% | viability decrease [3] -32% | tube area decrease [4] 7.4% | GLP1 secretion stimulation [5] -0.4% | inhibition of viability [6] 5.1% | viability decrease (inhibition) [7] -14.5% | viability decrease (inhibition) [8] 7.4% | inhibition [9] 8.47% | mean signal [10] 213 | red/green cell ratio (normalised) [11] 0.88 | z-score [12, 19] -0.122 | remaining NAD [13] 10 nM | luciferase signal [14] 44 AU | log fold change Tl+ flux (F380Y) 0.0104 | log fold change Tl+ flux (F380Y/beta1) -0.0168 | log fold change Tl+ flux (F380Y/beta2Delta) -0.0213
-0.108: z-score [12, 20]
0.7%: nuclear beta-catenin stimulation ([1]; stimulation, at 2 µM)
1.03: normalised cell number [11, 17]

OC(Cn1cncn1)(Cn1cncn1)c1ccc(F)cc1F
1.1%: nuclear beta-catenin stimulation ([1]; stimulation, at 2 µM)
inactive: nuclear beta-catenin stimulation ([1]; at 10 µM) 1.7% | insulin secretion stimulation [2] 4.05% | viability decrease [3] 19.2% | tube area decrease [4] -10% | GLP1 secretion stimulation [5] 1% | inhibition of viability [6] 1.7% | viability decrease (inhibition) [7] 7.1% | viability decrease (inhibition) [8] 2.4% | inhibition [9] 9% | mean signal [10] 277 | red/green cell ratio (normalised) [11] 1.28 | z-score [12, 19] -0.408 and -0.874 and -0.724 | remaining NAD [13] 14 nM | luciferase signal [14] 32 AU | log fold change Tl+ flux (F380Y) 0.0166 | log fold change Tl+ flux (F380Y/beta1) -0.0268 | log fold change Tl+ flux (F380Y/beta2Delta) -0.000209
1.22: normalised cell number [11, 17]
1.57: normalised cell number [11, 18]
-0.288 and -0.48 and -0.41: z-score [12, 20]

O=C(O)c1cccnc1
0.91: normalised cell number [11, 17]
1.11: normalised cell number [11, 18]
0.576 and -0.807: z-score [12, 20]
inactive: nuclear beta-catenin stimulation ([1]; at 10 µM) -0.4% | insulin secretion stimulation [2] -1.6% | viability decrease [3] -0.65% | tube area decrease [4] -17.1% | GLP1 secretion stimulation [5] -5.4% | inhibition of viability [6] -15.8% | viability decrease (inhibition) [7] 37.9% | viability decrease (inhibition) [8] 4.6% | inhibition [9] -13.9% | mean signal [10] 255 | red/green cell ratio (normalised) [11] 1.22 | z-score [12, 19] -0.357 and 0.00203 | remaining NAD [13] 10 nM | luciferase signal [14] 44 AU | log fold change Tl+ flux (F380Y) -0.0113 | log fold change Tl+ flux (F380Y/beta1) 0.00202 | log fold change Tl+ flux (F380Y/beta2Delta) 0.0201
-0.5%: nuclear beta-catenin stimulation ([1]; stimulation, at 2 µM)

COc1ccc(Cl)cc1C(=O)NCCc1ccc(S(=O)(=O)NC(=O)NC2CCCCC2)cc1
1.05: normalised cell number [11, 18]
-0.5%: nuclear beta-catenin stimulation ([1]; stimulation, at 2 µM)
active: insulin secretion stimulation [2] 28.1% | viability decrease (inhibition) [7] 72.3% | log fold change Tl+ flux (F380Y/beta1) 0.119
0.7: normalised cell number [11, 17]
inactive: nuclear beta-catenin stimulation ([1]; at 10 µM) -0.8% | viability decrease [3] 17.8% | tube area decrease [4] 12% | GLP1 secretion stimulation [5] 4.4% | inhibition of viability [6] 20% | viability decrease (inhibition) [8] 14.1% | inhibition [9] 12.3% | mean signal [10] 242 | red/green cell ratio (normalised) [11] 1.5 | z-score [12, 19] 0.114 and -0.333 and 0.459 | remaining NAD [13] 10 nM | luciferase signal [14] 52 AU | log fold change Tl+ flux (F380Y) 0.0726 | log fold change Tl+ flux (F380Y/beta2Delta) 0.0268
0.113 and 0.377 and -0.0891: z-score [12, 20]

CCOC(=O)C1=C(C)NC(C)=C(C(=O)OC)C1c1cccc([N+](=O)[O-])c1 (stereo not drawn)
1.2%: nuclear beta-catenin stimulation ([1]; stimulation, at 2 µM)
1.31: normalised cell number [11, 18]
active: viability decrease [3] 58.2% | inhibition of viability [6] 75.7% | viability decrease (inhibition) [7] 52.4%
inactive: nuclear beta-catenin stimulation ([1]; at 10 µM) -0.1% | insulin secretion stimulation [2] 2.2% | tube area decrease [4] 23.7% | GLP1 secretion stimulation [5] -0.6% | viability decrease (inhibition) [8] 40.9% | inhibition [9] 2.14% | mean signal [10] 230 | red/green cell ratio (normalised) [11] 1.19 | z-score [12, 19] -0.48 and 1.38 and -0.0841 | remaining NAD [13] 10 nM | log fold change Tl+ flux (F380Y) 0.00482 | log fold change Tl+ flux (F380Y/beta1) -0.0255 | log fold change Tl+ flux (F380Y/beta2Delta) -0.0689
0.0141 and 0.8 and 0.442: z-score [12, 20]
1.11: normalised cell number [11, 17]

CS(=O)(=O)OCCCCOS(C)(=O)=O
-13.7% and -14%: inhibition ([16]; BGB IC40 combo, at 0.005 µM)
9740 and 7120 and 8790: cell count ([15]; measured here: total cells with miR-34 induction, stronger effect = lower value)
10200 and 8020: cell count ([15]; measured here: total cells without miR-34 induction)
-7.43% and 3.18%: inhibition ([16]; BGB IC40 combo, at 0.05 µM)
-29.1% and 6.4%: inhibition ([16]; measured here: 5 uM single agent, at 5 µM)
0.6%: nuclear beta-catenin stimulation ([1]; stimulation, at 2 µM)
1.41 and 0.655 and 1.42: fold change ([15]; measured here: relative caspase fold change +Dox/-Dox)
1.19: normalised cell number [11, 18]
-15.4% and -25.1%: inhibition ([16]; BGB IC20 combo, at 0.005 µM)
inactive: nuclear beta-catenin stimulation ([1]; at 10 µM) 1.2% | insulin secretion stimulation [2] 0.2% | viability decrease [3] 3.6% | tube area decrease [4] 32.5% | GLP1 secretion stimulation [5] -1.7% | inhibition of viability [6] -1.23% | viability decrease (inhibition) [7] 31.8% | viability decrease (inhibition) [8] -11% | inhibition [9] 1.77% | mean signal [10] 241 | red/green cell ratio (normalised) [11] 1.02 | fold change ([15]; stronger effect = lower value, cell number ratio, induced over uninduced) 0.955 and 0.888 and 0.86 | z-score [12, 19] -0.182 and -0.283 | remaining NAD [13] 10 nM | luciferase signal [14] 52 AU | inhibition ([16]; at 0.5 µM) -25.5% and -7% | log fold change Tl+ flux (F380Y) -0.0118 | log fold change Tl+ flux (F380Y/beta1) 0.0504 | log fold change Tl+ flux (F380Y/beta2Delta) 0.00156
-11.3% and 3.18%: inhibition ([16]; cisplatin combo, at 0.05 µM)
-0.743 and -0.155: z-score [12, 20]
1.16: normalised cell number [11, 17]
-50.4% and -16.4%: inhibition ([16]; cisplatin combo, at 5 µM)
-9.08% and -3.26%: inhibition ([16]; cisplatin combo, at 0.5 µM)
